# The entries come from a sample that favours the strongest signals as a whole.
# How the values were obtained:
# Assay in all cases: glycan array binding signal (z-score within array); higher = stronger binding
# Conditions in all cases: glycan notation: IUPAC condensed, linker removed
# Fuc(a1-2)Gal(b1-4)Glc = biological target: Fuc(a1-2)Gal(b1-4)Glc
# How it was run: (§1)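 From the Consortium for Functional Glycomics database, 3228 arrays were curated, keeping only those whose protein sequence was available. Binding is given as a within-array Z-score averaged across arrays sharing a protein sequence and across linkers. Negative Z-scores can be read as non-binding.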
# [1] = biological target: Fuc(a1-2)Gal(b1-4)GlcNAc(b1-2)[Fuc(a1-2)Gal(b1-4)GlcNAc(b1-4)]Man(a1-3)[Fuc(a1-2)Gal(b1-4)GlcNAc(b1-2)Man(a1-6)]Man(b1-4)GlcNAc(b1-4)GlcNAc
# How it was run: as §1
# [2] = biological target: Fuc(a1-2)Gal(b1-4)GlcNAc(b1-3)[Fuc(a1-2)Gal(b1-4)GlcNAc(b1-6)]GalNAc
# How it was run: as §1
# [3] = biological target: Fuc(a1-2)[Gal(a1-3)]Gal(b1-4)[Fuc(a1-3)]Glc
# How it was run: as §1
# [4] = biological target: Fuc(a1-2)[Gal(a1-3)]Gal(b1-4)[Fuc(a1-3)]GlcNAc(b1-3)GalNAc
# How it was run: as §1
# [5] = biological target: Fuc(a1-2)[Gal(a1-4)]Gal(b1-4)GlcNAc
# How it was run: as §1
# [6] = biological target: Fuc(a1-2)[GalNAc(a1-3)]Gal
# How it was run: as §1
# [7] = biological target: Fuc(a1-2)[GalNAc(a1-3)]Gal(b1-3)GlcNAc(b1-3)GalNAc
# How it was run: as §1
# [8] = biological target: Fuc(a1-2)[GalNAc(a1-3)]Gal(b1-4)GlcNAc
# How it was run: as §1
# [9] = biological target: Fuc(a1-2)[GalNAc(a1-3)]Gal(b1-4)GlcNAc(b1-3)Gal(b1-4)GlcNAc(b1-3)Gal(b1-4)GlcNAc
# How it was run: as §1
# [10] = biological target: Fuc(a1-2)[GalNAc(a1-3)]Gal(b1-4)GlcNAc(b1-3)GalNAc
# How it was run: as §1
# [11] = biological target: Fuc(a1-2)[GalNAc(a1-3)]Gal(b1-4)[Fuc(a1-3)]GlcNAc
# How it was run: as §1
# Fuc(a1-3)GlcNAc = biological target: Fuc(a1-3)GlcNAc
# How it was run: as §1
# [12] = biological target: Fuc(a1-3)[Gal(b1-4)]GlcNAc(b1-6)GalNAc
# How it was run: as §1
# [13] = biological target: Fuc(a1-3)[Gal3S(b1-4)]GlcNAc
# How it was run: as §1
# [14] = biological target: Gal(a1-4)Gal(b1-4)GlcNAc(b1-3)Gal(b1-4)Glc
# How it was run: as §1
# [15] = biological target: Gal(b1-3)GlcNAc(b1-3)GalNAc
# How it was run: as §1
# [16] = biological target: Gal(b1-3)GlcNAc(b1-6)Gal(b1-4)GlcNAc
# How it was run: as §1
# [17] = biological target: Gal(b1-3)[Fuc(a1-4)]GlcNAc(b1-3)Gal(b1-4)GlcNAc
# How it was run: as §1
# [18] = biological target: Gal(b1-3)[Neu5Ac(a2-6)]GalNAc
# How it was run: as §1
# [19] = biological target: Gal(b1-4)GlcNAc(b1-3)Gal(b1-3)GalNAc
# How it was run: as §1
# [20] = biological target: Gal(b1-4)GlcNAc(b1-3)Gal(b1-4)GlcNAc(b1-2)Man(a1-3)[Gal(b1-4)GlcNAc(b1-3)Gal(b1-4)GlcNAc(b1-2)Man(a1-6)]Man(b1-4)GlcNAc(b1-4)[Fuc(a1-6)]GlcNAc
# How it was run: as §1
# [21] = biological target: Gal(b1-4)GlcNAc(b1-3)Gal(b1-4)GlcNAc(b1-2)[Gal(b1-4)GlcNAc(b1-3)Gal(b1-4)GlcNAc(b1-6)]Man(a1-6)[Gal(b1-4)GlcNAc(b1-3)Gal(b1-4)GlcNAc(b1-2)Man(a1-3)]Man(b1-4)GlcNAc(b1-4)GlcNAc
# How it was run: as §1
# [22] = biological target: Gal(b1-4)GlcNAc(b1-3)Gal(b1-4)GlcNAc(b1-3)Gal(b1-4)GlcNAc(b1-3)Gal(b1-4)GlcNAc(b1-2)Man(a1-3)[Gal(b1-4)GlcNAc(b1-3)Gal(b1-4)GlcNAc(b1-3)Gal(b1-4)GlcNAc(b1-3)Gal(b1-4)GlcNAc(b1-2)Man(a1-6)]Man(b1-4)GlcNAc(b1-4)[Fuc(a1-6)]GlcNAc
# How it was run: as §1
# [23] = biological target: Gal(b1-4)GlcNAc(b1-3)Gal(b1-4)GlcNAc(b1-3)Gal(b1-4)GlcNAc(b1-3)Gal(b1-4)GlcNAc(b1-3)Gal(b1-4)GlcNAc(b1-2)Man(a1-3)[Gal(b1-4)GlcNAc(b1-3)Gal(b1-4)GlcNAc(b1-3)Gal(b1-4)GlcNAc(b1-3)Gal(b1-4)GlcNAc(b1-3)Gal(b1-4)GlcNAc(b1-2)Man(a1-6)]Man(b1-4)GlcNAc(b1-4)[Fuc(a1-6)]GlcNAc
# How it was run: as §1
# [24] = biological target: Gal(b1-4)GlcNAc(b1-6)[Gal(b1-3)]GalNAc
# How it was run: as §1
# Gal3S(b1-3)GlcNAc = biological target: Gal3S(b1-3)GlcNAc
# How it was run: as §1
# [25] = biological target: Gal3S(b1-4)[Fuc(a1-3)]Glc6S
# How it was run: as §1
# Gal3S6S(b1-4)GlcNAc = biological target: Gal3S6S(b1-4)GlcNAc
# How it was run: as §1
# [26] = biological target: GlcNAc(b1-3)Gal(b1-4)GlcNAc(b1-3)Gal(b1-4)GlcNAc(b1-3)Gal(b1-4)GlcNAc(b1-3)Gal(b1-4)GlcNAc(b1-2)Man(a1-3)[GlcNAc(b1-3)Gal(b1-4)GlcNAc(b1-3)Gal(b1-4)GlcNAc(b1-3)Gal(b1-4)GlcNAc(b1-3)Gal(b1-4)GlcNAc(b1-2)Man(a1-6)]Man(b1-4)GlcNAc(b1-4)[Fuc(a1-6)]GlcNAc
# How it was run: as §1
# [27] = biological target: GlcNAc(b1-3)Gal(b1-4)GlcNAc(b1-6)[Gal(b1-3)]GalNAc
# How it was run: as §1
# [28] = biological target: GlcNAc(b1-3)[GlcNAc(b1-6)]GalNAc
# How it was run: as §1
# Kdn(a2-6)Gal(b1-4)GlcNAc = biological target: Kdn(a2-6)Gal(b1-4)GlcNAc
# How it was run: as §1
# [29] = biological target: Man(a1-2)Man(a1-3)[Man(a1-2)Man(a1-6)]Man
# How it was run: as §1
# [30] = biological target: Man(a1-2)Man(a1-6)[Man(a1-3)]Man(a1-6)[Man(a1-2)Man(a1-2)Man(a1-3)]Man
# How it was run: as §1
# [31] = biological target: Neu5Ac(a2-3)Gal(b1-3)GlcNAc(b1-3)Gal(b1-3)GlcNAc
# How it was run: as §1
# [32] = biological target: Neu5Ac(a2-3)Gal(b1-3)GlcNAc(b1-3)GalNAc
# How it was run: as §1
# [33] = biological target: Neu5Ac(a2-3)Gal(b1-3)GlcNAc(b1-4)Gal(b1-4)Glc
# How it was run: as §1
# [34] = biological target: Neu5Ac(a2-3)Gal(b1-4)GlcNAc(b1-3)Gal(b1-4)GlcNAc
# How it was run: as §1
# [35] = biological target: Neu5Ac(a2-3)Gal(b1-4)GlcNAc(b1-3)Gal(b1-4)GlcNAc(b1-3)Gal(b1-4)GlcNAc(b1-2)Man(a1-3)[Neu5Ac(a2-3)Gal(b1-4)GlcNAc(b1-3)Gal(b1-4)GlcNAc(b1-3)Gal(b1-4)GlcNAc(b1-2)Man(a1-6)]GalNAc
# How it was run: as §1
# [36] = biological target: Neu5Ac(a2-3)Gal(b1-4)[Fuc(a1-3)]GlcNAc(b1-3)GalNAc
# How it was run: as §1
# [37] = biological target: Neu5Ac(a2-6)Gal(b1-4)GlcNAc(b1-2)Man(a1-3)Man(b1-4)GlcNAc(b1-4)GlcNAc
# How it was run: as §1
# [38] = biological target: Neu5Ac(a2-6)Gal(b1-4)GlcNAc(b1-2)[Neu5Ac(a2-6)Gal(b1-4)GlcNAc(b1-6)]Man(a1-6)[Neu5Ac(a2-6)Gal(b1-4)GlcNAc(b1-2)Man(a1-3)][GlcNAc(b1-4)]Man(b1-4)GlcNAc(b1-4)GlcNAc
# How it was run: as §1
# Neu5Ac(a2-6)GalNAc = biological target: Neu5Ac(a2-6)GalNAc
# How it was run: as §1
# [39] = biological target: Neu5Ac(a2-8)Neu5Ac(a2-3)Gal(b1-4)Glc
# How it was run: as §1
# [40] = biological target: Neu5Ac(a2-8)Neu5Ac(a2-3)Gal(b1-4)GlcNAc
# How it was run: as §1
# [41] = biological target: Neu5Ac(a2-8)Neu5Ac(a2-8)Neu5Ac(a2-3)[Gal(b1-3)GalNAc(b1-4)]Gal(b1-4)Glc
# How it was run: as §1
# [42] = biological target: Neu5Ac9Ac(a2-6)Gal(b1-4)GlcNAc
# How it was run: as §1
# [43] = biological target: Neu5Gc(a2-8)Neu5Ac(a2-3)Gal(b1-4)GlcNAc
# How it was run: as §1
binder,measurement,setting,value
"CD4 (Rattus norvegicus), P05540 (protein) MCRGFSFRHLLPLLLLQLSKLLVVTQGSTSITAYKSEGESAEFSFPLNLGEESLQGELRWKAEKAPSSQSWITFSLKNQKVSVQKSTSNPKFQLSETLPLTLQIPQVSLQFAGSGNLTLTLDRGILYQEVNLVVMKVTQPDSNTLTCEVMGPTSPKMRLILKQENQEARVSRQEKVIQVQAPEAGVWQCLLSEGEEVKMDSKIQVLSKGLNSGGGSGGGTGGGDLAPQMLRELQETNAALQDVRELLRQQVKEITFLKNTVMECDACGLDRNLPPLAPLGPHPETLVKVKDAEDQLGARVGYIELDLNSGKILESFRPEERFPMMSTFKVLLCGAVLSRIDAGQEQLGRRIHYSQNDLVEYSPVTEKHLTDGMTVRELCSAAITMSDNTAANLLLTTIGGPKELTAFLHNMGDHVTRLDRWEPELNEAIPNDERDTTMPVAMATTLRKLLTGELLTLASRQQLIDWMEADKVAGPLLRSALPAGWFIADKSGAGERGSRGIIAALGPDGKPSRIVVIYTTGSQATMDERNRQIAEIGASLIKHW",glycan array binding signal (z-score),Fuc(a1-2)Gal(b1-4)Glc,1.27
same,glycan array binding signal (z-score),[1],1.76
same,glycan array binding signal (z-score),[2],-0.242
same,glycan array binding signal (z-score),[3],0.448
same,glycan array binding signal (z-score),[4],-0.228
same,glycan array binding signal (z-score),[5],1.9
same,glycan array binding signal (z-score),[6],-0.738
same,glycan array binding signal (z-score),[7],2.41
same,glycan array binding signal (z-score),[8],-0.98
same,glycan array binding signal (z-score),[9],3.72
same,glycan array binding signal (z-score),[10],-0.665
same,glycan array binding signal (z-score),[11],2.67
same,glycan array binding signal (z-score),Fuc(a1-3)GlcNAc,-1.59
same,glycan array binding signal (z-score),[12],0.46
same,glycan array binding signal (z-score),[13],-0.413
same,glycan array binding signal (z-score),[14],3.31
same,glycan array binding signal (z-score),[15],0.109
same,glycan array binding signal (z-score),[16],-1.04
same,glycan array binding signal (z-score),[17],-0.072
same,glycan array binding signal (z-score),[18],-1.09
same,glycan array binding signal (z-score),[19],3.12
same,glycan array binding signal (z-score),[20],2.88
same,glycan array binding signal (z-score),[21],2.6
same,glycan array binding signal (z-score),[22],2.6
same,glycan array binding signal (z-score),[23],2.8
same,glycan array binding signal (z-score),[24],-1.17
same,glycan array binding signal (z-score),Gal3S(b1-3)GlcNAc,-0.868
same,glycan array binding signal (z-score),[25],3.99
same,glycan array binding signal (z-score),Gal3S6S(b1-4)GlcNAc,-0.623
same,glycan array binding signal (z-score),[26],-0.266
same,glycan array binding signal (z-score),[27],-0.267
same,glycan array binding signal (z-score),[28],-0.65
same,glycan array binding signal (z-score),Kdn(a2-6)Gal(b1-4)GlcNAc,-1.16
same,glycan array binding signal (z-score),[29],-0.568
same,glycan array binding signal (z-score),[30],1.05
same,glycan array binding signal (z-score),[31],0.207
same,glycan array binding signal (z-score),[32],-0.719
same,glycan array binding signal (z-score),[33],-1.28
same,glycan array binding signal (z-score),[34],-1.14
same,glycan array binding signal (z-score),[35],3.17
same,glycan array binding signal (z-score),[36],2.77
same,glycan array binding signal (z-score),[37],0.03
same,glycan array binding signal (z-score),[38],-1.55
same,glycan array binding signal (z-score),Neu5Ac(a2-6)GalNAc,-0.467
same,glycan array binding signal (z-score),[39],-0.183
same,glycan array binding signal (z-score),[40],0.265
same,glycan array binding signal (z-score),[41],0.105
same,glycan array binding signal (z-score),[42],0.028
same,glycan array binding signal (z-score),[43],-0.129

# Source: the supplement of paper PMC8728848
